Assay outcomes (PubChem BioAssay)
The list is not random: actives were taken first. Their share in the collection is about 3%.
GRP78 ERSR act: qHTS for Inducers of the Endoplasmic Reticulum Stress Response (ERSR) in Human Glioma: qHTS | U87-MG GRP78 promoter luciferase reporter, 16 h | Potency, µM, for inactives: at the top dose activation, actives largely listed as activators | 420,000 tested, 0.02% active | AID 602332, 2012; also: potency is read from the fitted curve at half-maximal effect; series mostly up to about 76 µM; % of control where 0% means no effect; nearly all actives have a fitted effect of over 35% in size
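Stably transfected U87-MG human glioma cells carrying a GRP78-based luminescent sensor were seeded at 1000 cells/well, pin-dosed with compounds and incubated 16 h. Luciferase reagent was then added, and end-point luminescence was read after 10 min at room temperature.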
Nrf2 activator: qHTS of Nrf2 Activators | AID 624171, 2012 | AREc32 ARE-luciferase reporter (MCF7-derived line), luminescence, 24 h | Potency, µM (titrated, usually from 46.1 µM), for inactives: top-dose activation, hits mostly activators | 410,000 tested, 0.31% active; also: potency is read from the fitted curve at half-maximal effect; % of control where 0% means no effect; nearly all actives have a fitted effect of over 65% in size
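AREc32 cells carrying an ARE-driven firefly luciferase reporter were seeded at 1000 cells/well in OPTI-MEM with 5% FBS, then exposed to compound for 24 hr at 37 deg C. Luminescence was read with Steady-Glo after 30 min at RT.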
DRD3 antagonist: qHTS of D3 Dopamine Receptor Antagonist: qHTS. D3R cells, DiscoveRx beta-arrestin luminescence, antagonist mode; stronger effect = lower value. max response, negative = inhibition, %. 360,000 tested, 2.5% active; in the data active = max response below about -50%; inconclusive = no clear call, values can overlap the other calls; also: % is scaled to controls: 0 for no effect and ±100 for the full control effect
Target sequence (P35462 whole entry, looked up): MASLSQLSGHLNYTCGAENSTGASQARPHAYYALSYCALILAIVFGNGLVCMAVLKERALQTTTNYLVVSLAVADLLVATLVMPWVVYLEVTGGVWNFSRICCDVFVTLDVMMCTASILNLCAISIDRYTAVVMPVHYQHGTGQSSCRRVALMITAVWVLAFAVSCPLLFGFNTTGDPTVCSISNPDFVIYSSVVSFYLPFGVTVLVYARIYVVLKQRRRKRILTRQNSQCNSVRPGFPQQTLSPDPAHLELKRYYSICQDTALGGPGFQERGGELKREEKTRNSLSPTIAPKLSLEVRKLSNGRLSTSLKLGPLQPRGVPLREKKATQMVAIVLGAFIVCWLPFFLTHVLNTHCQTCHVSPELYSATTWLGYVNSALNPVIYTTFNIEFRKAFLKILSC
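Cells expressing the human receptor were seeded at 1500 cells/well, incubated overnight at 37 degrees C in 5% CO2, then exposed to library compounds with dopamine controls for 90 minutes at 37 degrees C before luminescent detection.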
DRD3 agonist: qHTS of D3 Dopamine Receptor Agonist: qHTS; AID 652048, 2013; D(3) dopamine receptor (Homo sapiens), P35462; D3R DiscoveRx beta-arrestin cells, luminescence, 90 min; 410,000 tested, 0.58% active; max activation, %; in the data active = max activation above about 30%; also: 0% is about no effect
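Agonist mode: compounds and dopamine controls were applied to plated cells for 90 min at 37 degrees C after an overnight attachment at 1500 cells/well. Luminescent read-out followed 30 - 60 minutes at room temperature with DiscoveRx detection reagent.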
The depositor's hits bear a star; ? = inconclusive; . = no result shown. Unless noted, calls follow the shape of the dose curve; as a rule, active = well fitted curve in the direction sought with a large enough effect; inconclusive = small, poorly fitted or top-dose-only effect, or another doubt; inactive = no such curve, though single readings can be large; an effect the other way counts as inactive or inconclusive.

SMILES	GRP78 ERSR act	Nrf2 activator	DRD3 antagonist	DRD3 agonist
NC(=S)Nc1cc2ccccc2c2ccccc12	-2.4%	0.6%	-63.5*	-2.6
O=C(Cn1cnc2ccccc2c1=O)Nc1ccc(-c2nnc3n2CCCCC3)cc1	-4.3%	0.4%	13.7	2.3
O=C(N/N=C/c1ccco1)c1cc(-c2ccc3ccccc3c2)n[nH]1	-14.1%	3.6%	-74.9*	1.4
CC(=O)NS(=O)(=O)c1ccc(Nc2ccc([N+](=O)[O-])c3nonc23)cc1	-2.1%	0.3%	-54.1*	-24.5
CC1CCN(CC(C)OC(=O)c2ccc3c(c2)OCCO3)CC1 (centres undefined)	-5.9%	-1.0%	-75.3*	-13.9
CCOC(=O)N1CCC(NCCNC(=O)c2ccccc2)CC1	-3.3%	-0.9%	-73.4*	-2.2
O=C(Nc1ccccc1N1CCOCC1)C1=NN(c2ccccc2)C(=O)CC1	-2.7%	-0.3%	-51.7*	-3.9
CC(C)C[C@H](NC(=O)[C@H](CO)NC(=O)CNC(=O)[C@H](CCCCN)NC(=O)[C@H](CCCN=C(N)N)NC(=O)[C@H](C)NC(=O)[C@H](Cc1ccccc1)NC(=O)[C@@H](N)CCCN=C(N)N)C(=O)N[C@@H](CCCN=C(N)N)C(=O)N[C@@H](CCC(N)=O)C(=O)N[C@@H](CCCCN)C(=O)N[C@@H](CC(N)=O)C(=O)N[C@H](C(=O)O)C(C)C	-5.7%	.	.	.
COc1ccc(-c2nc3cccc(C)n3c2NCc2ccco2)cc1OC	7.4%	8.6%	-52.2*	5.8
O=C(CN1CCN(c2ccccn2)CC1)Nc1ccc(Cl)c(C(F)(F)F)c1	0.3%	0.0%	-66.1*	2.8
CN=Cc1sc2ccccc2c1O	-0.5%	4.6%	7.5	-0.3
COc1cc(C(C)=O)ccc1OCc1cn(CC(=O)c2ccc(O)cc2)nn1	-2.7%	3.7%	-72.0*	3.3
CCCCCCCCCCCCC/C=C/[C@@H](O)[C@H](CO)NC(=O)CCCCC	1.3%	.	.	.
COc1ccc(C(=O)CN2CCN(S(=O)(=O)c3ccc(F)cc3)CC2)cc1	-2.2%	2.0%	.	-14.0
OC(CNCCc1ccc(Cl)cc1)COc1ccc2ccccc2c1 (centres undefined)	-12.4%	-0.4%	13.9	-8.7
COc1ccccc1Nc1nn2c(=O)c3ccc(C(=O)NCCC4=CCCCC4)cc3nc2s1	?	-2.5%	.	-4.7
CCC1CN(CCNC(=O)c2ccc3c(c2)OCCO3)Cc2cc(OC)ccc2O1 (centres undefined)	-2.9%	.	.	.
Cc1cccc(NC(=S)N2CCN(Cc3ccccc3)CC2)c1C	-5.2%	0.1%	-7.3	-2.6
CN(C)CC(O)COc1cc2ccccc2cc1C(=O)N1CCCCC1 (centres undefined)	-3.2%	-0.8%	-59.2*	-4.3
O=[N+]([O-])c1ccc(/C=C/c2ccnc3ccccc23)c([N+](=O)[O-])c1	0.0%	.	.	.
Cc1cc(C)c(C(=O)N2CCCC(N3CCN(c4cccc(C(F)(F)F)c4)CC3)C2)o1 (centres undefined)	-1.4%	0.2%	-54.4*	-4.7
Nc1c2c(nc3ccccc13)N(C1CCCCC1)CC2	-7.6%	0.4%	-82.6*	0.2
O=C1[C@@H]2Cc3c([nH]c4ccccc34)C(c3ccccc3)N2C(=O)CN1C1CCN(Cc2ccccc2)CC1 (some centres undefined)	-1.1%	12.6%	-11.3	-15.0
COc1ccccc1N1CCN(CC(O)COc2ccc3c(C)cc(=O)oc3c2)CC1 (centres undefined)	-4.0%	0.2%	-77.2*	-21.9
COc1ccc(Br)cc1/C=C/c1ccc2cccc(O)c2n1	-8.5%	?	-24.3	16.1
SMILES	GRP78 ERSR act	Nrf2 activator	DRD3 antagonist	DRD3 agonist
COc1ccc(CN2CCc3ccccc3C2)cc1Br	-1.5%	0.5%	-92.4*	-7.0
CCN(CC)CCNC(=O)c1nn(C)c2c1CS(=O)(=O)c1ccccc1-2	-2.9%	-0.5%	.	-15.2
Cc1cc(C)cc(NC(=O)c2cc3c(=O)n(Cc4ccco4)ccc3nc2C)c1	-1.8%	0.2%	.	8.5
COc1ccc(CN2CCC(N(CCc3ccccc3)Cc3ccccc3)CC2)c(OC)c1	-9.1%	4.5%	-61.6*	-11.9
Cc1ccc(/C=N/NC(=O)c2ccncc2)cc1	1.5%	0.6%	?	-5.1
C=C(C)C(C)(C#CCN1CCCC1)OC(C)=O (centres undefined)	-2.5%	-1.0%	-72.1*	-4.8
COc1ccc(O)c(CN2CCC3(CCC(CNC(=O)c4ccccc4)O3)CC2)c1 (centres undefined)	-4.7%	.	.	.
CCC(C)(C)n1nnnc1C(c1ccccc1OC)N1CCN(C(=O)c2ccco2)CC1 (centres undefined)	-3.8%	0.2%	1.4	31.5*
